“And” between values parts separate entries of the source, which are not always exact repeats. Equal entries are not always repeated. In all, about 16,000 compounds went through this assay and about 4,000 (25%) were called active. Not shown: some 26% with an inconclusive outcome. These entries were drawn from the full list. Values without a mark were called inactive. The call rests on the fitted dose curve; in most records, active means well fitted curve in the direction sought with a large enough effect; inconclusive means small, poorly fitted or top-dose-only effect, or effect the other way; inactive means no such curve, though single readings can be large or run the other way.

For 87 compounds, AC50 and activity, negative = inhibition results are on record in PubChem BioAssay AID1851 (National Center for Advancing Translational Sciences (NCATS), 2009).
On the % scale 0 is the no-effect control and ±100 the full control effect.

In the assay the target is Cytochrome P450 2C9 (Homo sapiens) (UniProt P11712). In words: Cytochrome panel assay with activity outcomes. Conditions: recombinant CYP, pro-luciferin dealkylation, luminescence, p450-cyp2c9; series mostly up to 57.1 µM.
Chain of Cytochrome P450 2C9 (Homo sapiens) (P11712 whole entry, looked up): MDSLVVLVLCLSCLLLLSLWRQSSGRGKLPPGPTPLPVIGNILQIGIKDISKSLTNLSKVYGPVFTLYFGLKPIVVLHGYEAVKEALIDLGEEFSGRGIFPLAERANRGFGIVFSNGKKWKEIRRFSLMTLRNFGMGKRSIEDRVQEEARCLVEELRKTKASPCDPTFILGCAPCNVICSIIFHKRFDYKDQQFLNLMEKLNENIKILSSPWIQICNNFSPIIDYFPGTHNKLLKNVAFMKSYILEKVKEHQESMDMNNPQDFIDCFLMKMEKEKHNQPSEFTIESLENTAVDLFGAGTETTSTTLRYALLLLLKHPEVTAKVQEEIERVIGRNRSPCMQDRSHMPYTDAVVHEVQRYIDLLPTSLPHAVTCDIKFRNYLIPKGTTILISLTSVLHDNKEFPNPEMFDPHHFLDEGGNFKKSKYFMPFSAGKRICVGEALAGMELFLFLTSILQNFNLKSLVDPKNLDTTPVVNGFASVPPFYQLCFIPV
`CCCCCCC(C)n1cc(C(C)=O)c(=O)[nH]c1=O` (configuration not stated): the AC50 – broadly, the midpoint of the concentration-response curve, whichever way the signal moves – was “inactive”. As to `COc1ccc(CNCCC(c2ccc(OC(C)C)cc2)C(C)C)cc1OC` (configuration not stated), the AC50 result was “inactive”. Same read-out and setting: to `CC(C)(CO)Cc1cc(C(C)(C)C)c(O)c(C(C)(C)C)c1` belongs “inactive”; to `Cc1noc(C)c1C(=O)N1CCC2(CCCN(C(=O)Nc3ccccc3)C2)CC1`, “inactive”.

As for `CC(C)(C)c1ccc(OCC(=O)NNC(=O)Cc2cccs2)cc1`, the AC50 result is “inactive”. The same measure, in the same setting: to `COC(=O)CC[C@@H](C)[C@H]1CC[C@H]2[C@H]3CC[C@H]4C[C@@H]5CC[C@@]4(C)C3(O5)[C@@H](Br)[C@@H](Br)[C@@]12C` belongs 2.51 µM (active); to `C[C@H](CCC(=O)NCC(=O)O)[C@H]1CC[C@H]2[C@H]3[C@@H](C[C@@H](O)[C@]12C)[C@]1(C)CC[C@H](O)C[C@@H]1C[C@@H]3O`, “inactive”. Still for that read-out and setting: as for `C[C@@H](CCc1ccc(O)cc1)NCCc1ccc(O)c(O)c1`, the entry is “inactive”. Still for that read-out and setting: to `CSc1ccc(CNc2ccccc2)cc1` belongs 12.6 µM (active).

Take `N#CCCn1c(=O)c(-c2cccc(C#N)c2)nc2cnc(N3CCOCC3)nc21`: the AC50 entry was “inactive”. `CCCn1cnc2c1c(=O)n(CCCCC(C)=O)c(=O)n2C`: the AC50 entry was “inactive”. The same measure, in the same setting: as for `O=C(/C=C/c1ccc2c(c1)OCO2)NCCSCc1cccc(Cl)c1`, the figure is 5.01 µM (active); as for `O=C(Cc1ccc(S(=O)(=O)N2CCOCC2)s1)Nc1nc2c(s1)CCCC2`, 15.8 µM (active); as for `Cc1cccc(C)c1NC(=O)N1CCC(N2CCCCC2)CC1`, “inactive”. Consider `CCC/C=C(\CCC)C(NC(=O)OCC(C)C)c1ccc(C(=O)OC)cc1` (configuration not stated), for which the AC50 was 3.98 µM (active). Same read-out and setting: to `CCOc1ccc(-c2cc(CCCC(=O)NCCc3ccc(OC)c(OC)c3OC)no2)cc1` belongs 1 µM (active); to `CCN(CC)[C@@H](C)CN1c2ccccc2Sc2ccccc21`, “inactive”. Still for that read-out and setting: to `Cc1cccc(NC(=S)NNC(=O)CCn2cc(C)cn2)c1` belongs “inactive”. Take `O=c1cc(-c2ccccc2)[nH]c2nc(Cl)ccc12`: the AC50 entry is “inactive”.

On to `CCNC(=S)NNC(=O)c1cccc(Br)c1`, for which the AC50 entry was “inactive”.

Regarding `CC(C)NC[C@H]1CCc2cc(CO)c([N+](=O)[O-])cc2N1`, the activity, negative = inhibition is -7.52% [at 25.6 µM].

On to `COc1ccc(N(C)S(=O)(=O)c2ccc3c(c2)CCC(=O)N3)cc1`, for which the AC50 entry is “inactive”. In the case of `COC(=O)[C@@]1(Cc2ccccc2)[C@H]2c3cc(C(=O)N4CCCC4)n(CCN4CNCC4=O)c3C[C@H]2CN1C(=O)c1ccccc1`, the AC50 is 2 µM (active).

Turning to `C[C@@H]1NCC[C@H](CC(=O)O)[C@H]1CC(=O)O`, the activity, negative = inhibition is -13.5% [at 11.4 µM]. Turning to `COc1ccccc1CNc1ccnc(-c2ccccc2OC)n1`, the activity, negative = inhibition is -5.44% [at 2.29 µM].

As for `Cc1cccc(OCCn2c(S(=O)(=O)O)nc3ccccc32)c1`, the AC50 was 5.62 µM (active). With `CCN1CCN(c2nn3c(=O)c4ccccc4nc3c3ccccc23)CC1`, the AC50 result was “inactive”. Same read-out and setting: to `CCNc1ncc2nc(-c3ccc(Cl)cc3)c(=O)n(C)c2n1` belongs “inactive”.

For the compound `CC(C)CSC[C@@H]1O[C@H](n2cnc3c(N)nccc32)[C@H](O)[C@@H]1O`, the activity, negative = inhibition was 3.85% [at 11.4 µM]. In the case of `O=c1n(-c2ccccc2)c(=O)n2n1CC[C@H]1/C(=N\OCc3ccccc3)[C@H]3O[C@@H]3[C@@H](O)[C@@H]12`, the activity, negative = inhibition is 25.1% [at 11.4 µM]. Regarding `O=C(Oc1ccc2c(c1)CN(Cc1ccccc1)CO2)c1ccccc1`, the activity, negative = inhibition was -0.387% [at 11.4 µM]. The same measure, in the same setting: as for `COc1cccc(-c2nccc(NC3CCNCC3)n2)c1`, the figure is 9.19% [at 2.29 µM].

For `N#CC1=C(N)OC2=C(CC/C2=C\c2ccccc2)C1c1ccccc1` (configuration not stated), the AC50 was 0.355 µM (active). Same read-out and setting: to `S=C1SCN(CCN2CCOCC2)CN1Cc1ccccc1` belongs 12.6 µM (active); to `COc1ccc(/C(C#N)=C/c2c(-c3ccc(Cl)cc3)nc3c(C)cccn23)cc1`, 5.01 µM (active). Take `O=C(Oc1ccccc1)N1CCC2(CC1)CN(c1ccncc1)C2`: the AC50 was 3.16 µM (active). `COc1cc(OC)c(OC)cc1C=NCC1(c2ccccc2)CCCC1`: the AC50 entry is “inactive”. With `O=C(Nc1ccc(Cl)c(Cl)c1)N1CCC(N2CCCCC2)CC1`, the AC50 entry was “inactive”.

For `CO[C@@H]1/C=C\CC(=O)N[C@@H](C)C(=O)OC[C@@H](OC)[C@H](C)CCCC(=O)OC[C@H]1C`, the activity, negative = inhibition was -25.9% [at 11.4 µM]. On to `CCOC(=O)Cn1nc(C)n(-c2ccc(C)cc2)c1=O`, for which the AC50 result was “inactive”. Same read-out and setting: to `Cc1ccc(C2Nc3ccccc3C(=O)N2Cc2ccco2)cc1` (configuration not stated) belongs 3.16 µM (active); to `Cc1nn(C(C)C(=O)Nc2ccc(Cl)cn2)c(C)c1[N+](=O)[O-]` (configuration not stated), 14.1 µM (active).

For the compound `CCCCS(=O)(=O)NC1=NCN(Cc2ccco2)CN1`, the AC50 result is “inactive”. With `O=C(Nc1ccccc1)c1cc([N+](=O)[O-])ccc1Cl`, the AC50 is 6.31 µM (active). On to `Cc1cc(Cc2cc(C)cc(C(C)(C)C)c2O)c(O)c(Cc2cc(C)cc(C(C)(C)C)c2O)c1`, for which the AC50 was 3.16 µM (active). `N=C(N)SCC(=O)O`: the activity, negative = inhibition is -5.65% [at 11.4 µM].

For the compound `CCN(CC)c1ccc2cc(C(C)=O)c(=O)oc2c1`, the AC50 result is “inactive”.

For the compound `CCc1cc2c(nc1CC)CCN(CC/C(C)=N/O[C@@H](C)c1cn([C@H](CO)Cc3ccccc3)nn1)C2`, the activity, negative = inhibition was 1.31% [at 11.4 µM] and -5.84% [at 11.4 µM]. Turning to `Cc1cc(Cl)ccc1Oc1ncnc2oc(-c3ccccc3)cc12`, the AC50 is 4.47 µM (active).

As to `O=C(O)c1cc(C(=O)C(=O)c2cc(C(=O)O)c(O)c3ccccc23)c2ccccc2c1O`, the AC50 is 0.316 µM (active). For the compound `CC1(C)CCC=[N+]1[O-]`, the AC50 entry was “inactive”. As to `COc1ccc(C=Nc2c(O)ccc3ccccc23)cc1OC`, the activity, negative = inhibition is -1.31% [at 11.4 µM]. On to `COC(=O)N1CCC2(CCN(C(=O)Nc3ccccc3)CC2)CC1`, for which the AC50 entry is “inactive”.

As for `CC(C)(O)C#Cc1ccc(C(=O)NCc2cccs2)s1`, the AC50 was 25.1 µM (active). Still for that read-out and setting: to `C[C@@]12C=CC(=O)C=C1CC[C@@H]1[C@@H]2[C@H](O)C[C@]2(C)[C@@H]1CC[C@]2(O)C(=O)CO` belongs “inactive”; to `CN(N=O)C(=O)N[C@H]1[C@@H](O)[C@H](O)[C@H](CO)O[C@@H]1O`, “inactive”. Still for that read-out and setting: as for `CCCCCn1c(CN2CCN(c3cc(Cl)ccc3C)CC2)nc2c1c(=O)[nH]c(=O)n2C`, the figure is 3.55 µM (active); as for `Clc1ccc(/C=N/Nc2nnc(-c3ncc[nH]3)c3ccccc23)cc1`, 5.01 µM (active). Same read-out and setting: to `CCC(C)Nc1nc(OCC(F)(F)F)nc(OCC(F)(F)F)n1` (configuration not stated) belongs “inactive”.

On to `CC(CC(=O)O)(CC(=O)O)C(=O)O`, for which the activity, negative = inhibition is -9.5% [at 11.4 µM]. Regarding `N#C[C@H]1CN[C@H](N)N[C@@H]1N`, the activity, negative = inhibition was -4.64% [at 11.4 µM]. Regarding `CCCNC(=S)Nc1ccc(Br)cc1`, the AC50 is 14.1 µM (active). Still for that read-out and setting: to `CCCCOc1ccc(C(=O)NCc2ccco2)cc1` belongs 10 µM (active).

For the compound `C=CCNc1oc(/C=C/c2ccccc2)nc1C#N`, the AC50 was 4.47 µM (active). Same read-out and setting: to `COC(=O)c1sccc1NC(=O)c1cc(-c2ccc(C)cc2)nc2ccccc12` belongs 3.98 µM (active); to `Cc1ccc(N(C(C)C(=O)Nc2cc(Cl)ccc2Oc2ccccc2)S(C)(=O)=O)cc1` (configuration not stated), 6.31 µM (active).

On to `O=C(/C=C\C=C/c1ccc2c(c1)OCO2)N1CCCCC1`, for which the activity, negative = inhibition is -34.7% [at 25.6 µM].

In the case of `Cc1cc([N+](=O)[O-])c(C)c(Br)c1C`, the activity, negative = inhibition is 20.3% [at 11.4 µM].

On to `O=S(=O)(O)CCCc1cccc2ccccc12`, for which the activity, negative = inhibition was -3.26% [at 11.4 µM]. Regarding `Cc1ccc(C)c(-c2cc(C(=O)Nc3sc(C)c(C)c3C(N)=O)c3ccccc3n2)c1`, the AC50 is 0.794 µM (active).

With `Cc1nn(C(C)(C)C)c(OC(=O)c2ccco2)c1Sc1ccccc1`, the half-maximal activity concentration (AC50) is 10 µM (active). On the same count and under the same terms, as for `COc1ccc(-c2n[nH]c(C)c2-c2ccc(Cl)cc2)c(O)c1`, the figure is 10 µM (active). As to `Cc1cnc(CNc2cc(-c3cccc(C#N)c3)ncn2)cn1`, the activity, negative = inhibition was 19.4% [at 2.29 µM]. Take `Cc1ccc(CSc2nc3c(c(SCC(=O)O)n2)CCCC3)cc1`: the AC50 was 5.62 µM (active).

Take `CN1CCC2(CC1)CCN(C(=O)c1ccncc1)CC2`: the AC50 entry is “inactive”. With `O=c1cnc2cnc(N3CCOCC3)nc2n1C1CC1`, the AC50 result was “inactive”. Still for that read-out and setting: to `COc1ccc(S(=O)(=O)Nc2ccc(F)cc2)c(C)c1C` belongs 8.91 µM (active).

For the compound `CCOc1cc(-c2noc(N)c2C#N)cc(OCC)c1OCC`, the AC50 is 7.94 µM (active). `CCOC(=O)COc1ccc(/C=C/[N+](=O)[O-])c(OCC(=O)OCC)c1`: the AC50 is 7.94 µM (active).

For `CNC[C@@H](SC)c1ccc(O)c(O)c1`, the activity, negative = inhibition was 0.961% [at 11.4 µM]. The same measure, in the same setting: to `C[N+]1(CCC[N+]2(C)C[C@H]3[C@H](C2)[C@H]2C=C[C@@H]3CC2)CCOCC1` (some centres not stated) belongs -9.72% [at 11.4 µM]; to `O=C(O)/C(Cc1ccc([N+](=O)[O-])cc1)=N/O`, -14.2% [at 11.4 µM]. On to `O=c1c(-c2ccccc2)nc2cnc(N3CCNCC3)nc2n1-c1ccccc1`, for which the AC50 result was “inactive”. On the same count and under the same terms, as for `COc1ccc([C@@H]2CC(=O)c3c(O)cc(O[C@H]4O[C@@H](CO[C@H]5O[C@@H](C)[C@@H](O)[C@@H](O)[C@@H]5O)[C@@H](O)[C@@H](O)[C@@H]4O)cc3O2)cc1O`, the entry is “inactive”; as for `NC(=O)c1ccc(N2CCCCC2)c(N2C(=O)C3CC=CCC3C2=O)c1` (configuration not stated), “inactive”; as for `C/C(=N\NC(=O)c1ccc(Cl)cc1)c1cccc(NC(=O)C(C)C)c1`, “inactive”. Same read-out and setting: as for `CCOC(=O)c1sc(NC(=O)CSc2n[nH]c(-c3ccc(Cl)cc3Cl)n2)c(C#N)c1C`, the figure is 1.26 µM (active).
